The record followed here is the supplement of paper PMC8728848.

Test in all cases: glycan array binding signal (z-score within array); higher = stronger binding
Holding throughout (settings): glycan notation: IUPAC condensed, linker removed

Assay [1] addresses Fuc(a1-2)Gal(b1-3)GalNAc(b1-3)Gal(b1-4)Glc. An outline of the steps:
(§1)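 Glycan array binding is given as a within-array Z-score, which can be read as non-binding when negative. The arrays, 3228 of them, came from the Consortium for Functional Glycomics database and were retained only where the protein sequence was available. Z-scores were averaged across arrays of the same protein sequence at different concentrations or buffers and across linkers.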

Assay [2] addresses Fuc(a1-2)[Gal(a1-4)]Gal(b1-4)GalNAc. An outline of the steps:
as §1

In assay [3] the target is Fuc(a1-2)[GalNAc(a1-3)]Gal(b1-4)Glc. Summed up:
as §1

Assay [4] concerns the target Fuc(a1-3)GlcNAc. Summed up: as §1
The target in assay [5] is Gal(b1-3)[Fuc(a1-4)]GlcNAc(b1-3)Gal(b1-4)[Fuc(a1-3)]GlcNAc. An outline of the steps: as §1
Assay [6] deals with Gal(b1-4)GlcNAc(b1-2)Man(a1-3)[Gal(b1-4)GlcNAc(b1-2)Man(a1-6)]Man(b1-4)GlcNAc(b1-4)GlcNAc. Summed up: as §1
The target in assay [7] is Gal3S(b1-4)Glc6S. Summed up: as §1
Assay [8] concerns the target Gal3S6S(b1-4)GlcNAc. An outline of the steps: as §1
Assay [9] deals with Gal3S6S(b1-4)GlcNAc6S. An outline of the steps: as §1
The target in assay [10] is Gal6S(b1-4)Glc6S. Summed up: as §1
For assay [11], the target named is GlcNAc(b1-3)Gal. An outline of the steps:
as §1

The target in assay [12] is GlcNAc(b1-4)Gal(b1-4)GlcNAc. Summed up: as §1
Assay [13] concerns the target Man(a1-2)Man(a1-3)[Man(a1-6)]Man(a1-6)[Man(a1-2)Man(a1-3)]Man(b1-4)GlcNAc(b1-4)GlcNAc. An outline of the steps:
as §1

The target in assay [14] is Man(b1-4)GlcNAc. An outline of the steps: as §1
Assay [15] concerns the target Neu5Ac(a2-3)Gal(b1-3)GlcNAc. An outline of the steps: as §1
Assay [16] has as its target Neu5Ac(a2-3)Gal(b1-3)GlcNAc(b1-3)Gal(b1-4)GlcNAc. Summed up: as §1
Assay [17] deals with Neu5Ac(a2-3)Gal(b1-4)[Fuc(a1-3)]GlcNAc. An outline of the steps: as §1
Assay [18] deals with Neu5Ac(a2-3)Gal(b1-4)[Fuc(a1-3)]GlcNAc(b1-3)Gal. Summed up: as §1
Assay [19] concerns the target Neu5Ac(a2-6)Gal(b1-4)GlcNAc. An outline of the steps: as §1
In assay [20] the target is Neu5Gc(a2-6)Gal(b1-4)GlcNAc. Summed up:
as §1

Shown is part of a subset that was picked to be rich in the strongest signals.

B1: FBG5 (Homo sapiens), Q8NI29 (protein)
chain: MGASVSRGRAARVPAPEPEPEEALDLSQLPPELLLVVLSHVPPRTLLGRCRQVCRGWRALVDGQALWLLILARDHGATGRALLHLARSCQSPARNARPCPLGRFCARRPIGRNLIRNPCGQEGLRKWMVQHGGDGWVVEENRTTVPGAPSQTCFVTSFSWCCKKQVLDLEEEGLWPELLDSGRIEICVSDWWGARHDSGCMYRLLVQLLDANQTVLDKFSAVPDPIPQWNNNACLHVTHVFSNIKMGVRFVSFEHRGQDTQFWAGHYGARVTNSSVIVRVRLS
As to B1, the “glycan array binding signal (z-score)” value in [1] is -0.166; in [2], -0.19; in [3], 0.967; in [4] it was 0.417; in [5], -0.217; in assay [6], -0.102. Moreover, the “glycan array binding signal (z-score)” value was 0.206 in [7]; -0.009 in assay [8]; 2.32 in [9]; 0.548 in assay [10]; -0.119 in assay [11]; -0.095 in [12]. The “glycan array binding signal (z-score)” value in [13] was -0.112; in assay [14], -0.205; in [15] it was -0.161; in assay [16], -0.162; in assay [17] it was -0.231; in assay [18], -0.244. Also, the “glycan array binding signal (z-score)” value in [19] is -0.219; in assay [20], -0.248.
